Source: PubChem (several laboratories)
Sampled rows, rich in hits. Any-hit rate of the full collection: about 0.5%.
E coli growth-1 = blocks Escherichia coli growth; hit rate 0.21% among 330,000; OD600, 23 h; hits give low values; OD600 absorbance (concentration not given with the values);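 active = OD600 absorbance below the run mean of sample wells minus 3.6 SD, in any replicate, cut at about 0.56 in these data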
E coli growth-2 = reduces bacterial viability in AddAB counter-screen; E. coli V3065 growth, OD600 absorbance, 18 h; hit rate 0.27% among 330,000; inhibition, % at 11.9 µM; AID 449728;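 active = inhibition above the campaign's mean inhibition across all tested compounds plus 3 SD, cut at about 9.9% in these data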;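 also: uninfected addAB+ strain grown without phage in ampicillin broth; 0% = DMSO wells and 100% = ciprofloxacin 0.95 µg/ml wells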
Tat export inh = blocks Tat-dependent protein export in E. coli; E. coli MC4100 TorA-mCherry Tat export, fluorescence; hit rate 0.036% among 340,000; inhibition, % at 10 µM;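 active = mean replicate inhibition at least 50% and at least half of replicates individually reaching 50%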;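 also: exported cargo escapes ClpAP degradation while cytoplasmic cargo is degraded and loses fluorescence; 0% = median of neutral control wells and 100% = median of NaSCN control wells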
AddAB inh = less growth of phage-infected E. coli with AddAB. E. coli expressing H. pylori AddAB, absorbance growth. inhibition, % at 11.9 µM. AID 435030. hit rate 0.29% among 330,000; in the data active = inhibition above about 12%;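 also: 0% = vehicle wells of infected cells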
phage Ecoli inh = E. coli growth loss with phage present | growth absorbance | AID 651602 | hit rate 0.26% among 360,000 | inhibition, % at 11.9 µM; in the data active = inhibition above about 11%
RecBCD conf = confirmation: growth loss of phage-infected RecBCD+ E. coli (RecBCD inhibitor screen) | inhibition, % at 11.9 µM | AID 651982 | hit rate 45% among 890 | E. coli V66 + T4 2- phage, growth OD | shares compounds with phage Ecoli inh;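 active = mean inhibition over triplicates exceeding the hit threshold derived in the original primary screen, cut at about 11% in these data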
Ecoli viability = inhibits E. coli viability, flagging RecBCD hits as nonselective. shares compounds with phage Ecoli inh. absorbance (OD) growth. inhibition, % at 11.9 µM. hit rate 29% among 890. AID 651983; in the data active = inhibition above about 20%;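 also: E. coli strain V66 grown with compound alone and no phage infection; 0% = bacteria with DMSO vehicle only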
AddAB counter = growth loss of phage-infected AddAB E. coli, RecBCD counter-screen; shares compounds with phage Ecoli inh; inhibition, % at 11.9 µM; hit rate 45% among 890; E. coli expressing H. pylori AddAB + T4 phage, OD growth; gene 2 mutant T4, recBCD-deleted host;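 active = mean inhibition above the solvent-only control wells' mean plus 3 SD, cut at about 22% in these data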;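 also: higher means less bacterial growth from phage killing when AddAB is blocked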
Numbers without * were called inactive; / = no result shown.

SMILES	E coli growth-1	E coli growth-2	Tat export inh	AddAB inh	phage Ecoli inh	RecBCD conf	Ecoli viability	AddAB counter
Cc1cn(C2CCC(CO)O2)c(=O)[nH]c1=O (stereo unspecified)	0.56	/	-1	/	24*	20*	12	60*
O=[N+]([O-])c1ccc(O)c2ncccc12	0.066*	67*	20	64*	62*	79*	74*	69*
O=C(Nc1ccc(F)cc1)Nc1cc(OCC(F)(F)F)cc(OCC(F)(F)F)c1	0.68	3	-6	4	12*	2	3	6
CC(=NNc1nc2ccccc2o1)c1cc2ccccc2cn1	/	/	7	/	12*	11	12	18
C#CCOCCOCCOCCNc1nc(N2CCOCC2)nc(N2CCN(C(=O)CCCCCCCCCCNC(=O)C(CCSC)n3cc(CCO)nn3)CC2)n1 (stereo unspecified)	0.72	/	/	/	/	/	/	/
Cc1ccc(-c2cnc(C(O)c3cc(C)cc(C)c3)[nH]2)cc1 (stereo unspecified)	/	/	/	/	17*	11*	14	14
FC(F)(F)c1ccc(NC(=S)NCc2ccccc2)cc1	0.53	9	-7	10	11*	6	7	8
COC(=O)c1ccc2c(c1O)C(=O)c1ccccc1C2=O	0.69	-4	-2	0	0	/	/	/
O=C(CCn1cnc(-c2ccccc2)c1-c1ccccc1)N/N=C/c1ccccc1O	/	1	2	2	11*	3	2	5
Cc1cc(C=Nn2cnnc2)c(C)n1-c1cccc(C(=O)O)c1	0.67	/	/	/	/	/	/	/
Cc1cc(N/N=C/c2ccc(N(C)C)cc2)c2ccccc2n1	/	-2	-6	5	12*	-3	-4	4
CC(=NNc1cc(C)c2cc(C)ccc2n1)c1ccccn1	/	/	/	/	17*	1	1	3
O=C(Nc1ccc(OC(F)F)cc1)Nc1cccc(C(F)(F)F)c1	0.53*	13*	-33	11	12*	11*	12	10
COC(=O)C1=C(C)NC(=O)C1=Cc1ccc(CNS(=O)(=O)c2ccc(C)cc2)o1	0.72	/	/	/	/	/	/	/
NC(=O)c1oc2ccccc2c1NC(=O)c1ccc(F)cc1	0.71	0	-5	-1	3	/	/	/
O=C1C(F)=CC(COC(c2ccccc2)(c2ccccc2)c2ccccc2)OC1n1cc(F)c(=O)[nH]c1=O (stereo unspecified)	/	/	-4	/	12*	9	1	26*
COc1c(OC)c(O)c2c(=O)c(O)c(-c3ccccc3)oc2c1OC	0.65	1	2	7	5	/	/	/
CCC(C)NC(=O)C1c2ccccc2C(=O)N1Cc1cc(OC)ccc1OC (stereo unspecified)	0.72	1	3	0	14*	1	1	3
CCNC(=S)Nc1ccc(Cl)c(C(F)(F)F)c1	0.6	7	6	7	12*	4	4	12
CC(CC(=O)Nc1ccc(C)c(Cl)c1)=NNC(=O)Cc1cccs1	0.71	/	/	/	/	/	/	/
CC=C(C)C(=O)NCCN1C2=NCC(Cc3ccccc3)N2CC1Cc1ccc(O)cc1 (stereo unspecified)	0.68	/	/	/	/	/	/	/
O=C(NC1CCC(=O)N(C(CSc2ccc(Br)cc2)Cc2ccccc2)CC1)OCc1ccccc1 (stereo unspecified)	0.7	/	/	/	/	/	/	/
C#CCCOC(=O)N1C2=NC(C(=O)OC)=C(C(=O)OC)C3N(C)c4ccccc4[C@]23CC1C(=O)OC (stereo partly specified)	0.65	/	/	/	/	/	/	/
O=C(NNC(=O)c1cc(F)c(F)cc1Cl)c1ccc(NS(=O)(=O)c2cccs2)cc1	0.65	1	5	-1	1	/	/	/
CC(=NNC(=O)CNC(=O)C1COc2ccccc2O1)c1ccc2c(c1)OCCO2 (stereo unspecified)	0.67	/	/	/	/	/	/	/
SMILES	E coli growth-1	E coli growth-2	Tat export inh	AddAB inh	phage Ecoli inh	RecBCD conf	Ecoli viability	AddAB counter
COc1cc(C=NNC(=O)Cn2cnc3ccccc3c2=O)ccc1O	0.66	/	/	/	/	/	/	/
CC1CCCC(C)N1c1nnc(NC(=O)c2cc(-c3ccc(Br)cc3)on2)s1 (stereo unspecified)	/	0	4	4	95*	-4	-5	6
Cc1cc(NN=Cc2ccncc2)nc2ccccc12	0.63	/	/	/	/	/	/	/
O=C(CNC(=O)c1cccc(Br)c1)NN=Cc1ccc[nH]1	0.69	/	/	/	/	/	/	/
O=c1ccc2ccccc2c2ccccc12	/	/	/	/	0	/	/	/
O=c1[nH]cnc2c1ncn2C1CCC(CO)O1 (stereo unspecified)	/	/	/	/	87*	74*	90*	98*
Fc1ccc(CNC(=S)Nc2ccc(Cl)cc2)cc1	0.63	8	-2	8	12*	5	7	7
COc1ccc(N/N=C/c2c(C(=O)O)ccc3ccccc23)cc1	/	16*	-5	11	11*	3	7	6
Cc1ccc(NC(=O)NNC(=O)c2cc3ccccc3cc2O)c(C)c1	0.7	10*	2	11	12*	7	8	7
O=C(C=C1NC2(CCCC2)Cc2ccccc21)N1CCOCC1	0.68	/	/	/	/	/	/	/
Cc1[nH]n(-c2ccccc2)c(=O)c1C=Nc1ccc(S(=O)(=O)Nc2nccs2)cc1	0.65	7	18	8	15*	7	4	26*
COc1cccc(NC(=O)c2ccc3c(c2)N(C)CCS3)c1	0.63	-1	-1	2	2	/	/	/
Cc1ccc(C(=O)Nc2cccc(C(=O)NN=Cc3ccc(O)cc3)c2)cc1	0.68	/	/	/	/	/	/	/
CC(=O)c1ccc(NS(=O)(=O)c2ccc(N)cc2)cc1	0.68	2	-2	4	4	/	/	/
C=CCC(Cc1ccc(F)cc1)C(=O)OCC1CCCN1C(=O)C(CC=C)CC(=O)NCCO (stereo unspecified)	0.71	/	/	/	/	/	/	/
Cc1cccc(OCC(=O)NCC(=O)NN=Cc2cc(Br)ccc2OCc2ccccc2)c1	0.67	/	/	/	/	/	/	/
CON=C(Cn1ncc(N2CCCC2)c(Br)c1=O)c1ccc(Cl)cc1	0.72	/	/	/	/	/	/	/
CC(C)CCNC(=S)Nc1ccc(Br)cc1	0.59	8	11	9	11*	4	5	12
Cc1ccc(-c2cnc(C(O)c3cc(F)cc(Cl)c3)[nH]2)cc1 (stereo unspecified)	/	/	/	/	12*	7	10	6
CCCC[n+]1ccn(-c2nc3ccccc3nc2[N-]S(=O)(=O)c2cccs2)c1	0.67	0	-2	-1	97*	2	2	-2
COc1ccc(C=NNC(=O)c2ccccc2OC)cc1COc1ccccc1C	0.69	/	/	/	/	/	/	/
